Drawing on PubChem BioAssay (NCI), this text covers growth for 40 molecules.

Molecules are shown by their SMILES. About 83,000 compounds went through this panel and 20% of them were active in at least one assay; those are over-represented in the sample as a whole.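 For each line, cells grew in 96-well plates with the test compound present at a single concentration for 48 hours.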 Unmarked numbers belong to inactive results. Active and inactive are the calls of the source.

This test has as its system SNB-19 CNS. The test is described as follows: NCI-60 one-dose screen, 48 h (100 = growth as untreated, 0 = no growth, -100 = all killed). The note with it: 10 µM unless noted. The procedure:
Growth inhibition of the SNB-19 human tumor cell line is measured as a screen for anti-cancer activity. Cells are grown in 96 well plates and exposed to the test compound for 48 hours. Compounds are tested at a single concentration, which is 10^-5 M for most compounds. The reported endpoint is percent growth (GI% or GIPRCNT), where numbers from 0 - 100% represent growth inhibition, and numbers from -100% - 0 represent cell death. For example, a value of 40 represents 60% growth inhibition. A value of 0 means no net growth occurred over the course of the experiment. A value of -40 indicates 40% of cells at the beginning of the experiment died by the end of the experiment. A value of -100 means all cells are dead at the end of the experiment.
NCI-60 Human Tumor Cell Lines Screen was performed using the standard one-dose NCI protocol, which is described in more detail at https://dtp.cancer.gov/discovery_development/nci-60/default.htm.
Compounds with GIPRCNT values below 10 were considered active. Activity score was based on GIPRCNT using the following formula: […]
Score is 0 for GIPRCNT values of 100 or above, 50 for GIPRCNT values of 0, and 100 for GIPRCNT values of -100.
For the molecule `C=C(C)[C@@H]1CC[C@]2(C)[C@H](CC=C3[C@@H]4[C@@H](C)[C@H](C)CC[C@]4(C(N)=O)CC[C@]32C)[C@@]1(C)CCC#N`, the growth is 16.2% [100 µM].

In the case of `O=C(NCc1ccc(Cn2c(=O)sn(-c3ccccc3)c2=O)cc1)OCc1ccc2c(Br)cc(Br)c(O)c2n1`, the growth was 19.2%.

Regarding `O=C(NCCO)c1cccnc1`, the growth was 101%.

As for `C=C(C)C1CCC2(C(=O)O)CCC3(C)C(CCC4C5(C)CCC(OC(=O)NCc6ccccc6)C(C)(C)C5CCC43C)C12` (stereo not given), the growth was 65.4%.

In the case of `CC1(C)CC[C@]23CC[C@]4(C)[C@H](CC[C@@H]5[C@@]6(C)C/C(=C/c7cccnc7)C(=O)C(C)(C)[C@@H]6CC[C@]54C)[C@H]2[C@H]1OC3=O`, the growth was 59.6% [100 µM].

Turning to `CCN(CC)CCSC(=O)C(O)(c1ccccc1)C1CCCC1` (stereo not given), the growth was 111%.

Consider `CC(C)C1=NOC(=O)C1=Cc1cn(-c2cccnc2)nc1-c1ccccc1`, for which the growth is 93.9%.

On to `Cc1ccc(NCCN2CCCCC2)c2c(=O)c3ccccc3sc12`, for which the growth was 36%.

Turning to `O=C1NC(=O)C(Cc2ccccc2)(Cc2ccccc2)N1`, the growth is 95.2%.

For `O=C(Nc1ccc(CN2CCOCC2)c(C(F)(F)F)c1)c1nc2ccc3[nH]ncc3c2c2c1CCCC2`, the growth is 98.4%.

Turning to `C[C@H]1[C@H](C)CC[C@]2(C(=O)O)CC[C@]3(C)C(=CC[C@@H]4[C@@]5(C)C/C(=C/c6ccco6)C(=O)C(C)(C)[C@@H]5CC[C@]43C)[C@H]12`, the growth is -52.6% [100 µM] (active).

For the molecule `CC(C)C1=NOC(=O)C1=Cc1cn(-c2ccccc2)nc1-c1cccc([N+](=O)[O-])c1`, the growth is 74.2%.

`CCOC(=O)/C(C#N)=C(\C)CCc1ccccc1`: the growth was 104%.

For `COc1cc(-c2nc(SCCC(C)C)nc(Nc3ccccc3)c2C#N)cc(OC)c1OC`, the growth was 99.4%.

As for `C=C(C)[C@@H]1CC[C@]2(COCCC#N)CC[C@]3(C)[C@H](CC[C@@H]4[C@@](C)(CCCNCCC#N)[C@H](C(=C)C)CC[C@]43C)[C@@H]12`, the growth is 59% [100 µM].

`Cc1cccc(/C=C2\N=C(c3ccccc3)N(c3ccc(S(N)(=O)=O)cc3)C2=O)c1`: the growth is 80.1%.

Regarding `CCn1cc(-c2ccnc(NCCNS(=O)(=O)c3ccc(Br)cc3)c2)c(-c2cccc(OC)c2)n1`, the growth was 83.2%.

Regarding `NNC(=O)c1ccc(C(=O)NN)cc1`, the growth is 103%.

Take `CC1(C)NCCC[C@]2(C)[C@H]3C=CC4=C5C[C@](C)(CO)CC[C@]5(C)CC[C@@]4(C)[C@]3(C)CC[C@@H]12`: the growth is -90.4% [100 µM] (active).

For `CCN(CC)CCCCCCNc1cccc2cc(Br)cnc12`, the growth was 107%.

`C=C(C)[C@@H]1CC[C@]2(C(=O)OC)CC[C@]3(C)[C@H](CC[C@@H]4[C@@](C)(CCc5nn[nH]n5)[C@H](C(=C)C)CC[C@]43C)[C@@H]12`: the growth is -5.69% [100 µM] (active).

On to `COc1cc2c(c(OC)c1OC)-c1cc(I)c(O)cc1[C@@H](NC(C)=O)CC2`, for which the growth is 14.1%.

Turning to `N#Cc1c(N2CCOCC2)nc(=S)[nH]c1-c1ccco1`, the growth is 83.8%.

Turning to `CCN(CC)CCCC(C)Nc1c2ccc(C)cc2nc2ccc(OC)cc12` (stereo not given), the growth was 43.7%.

Turning to `CCOC(=O)c1c[nH]c2cc(OCC3CC3)c(OCC3CC3)cc2c1=O`, the growth is 117%.

As to `CCCCC1COc2cccc3c2N1C=C/C3=C\C(=O)n1ccc2ccccc21` (stereo not given), the growth is 84.9%.

As for `COc1ccc2[nH]c(C(=O)N3CCN(C(=O)OCc4ccc5c(Br)cc(Br)c(O)c5n4)CC3)cc2c1`, the growth is -93.1% (active).

Regarding `COc1ccc(/C=C/C(=C/c2c(O)[nH]c3cc(Br)ccc23)N=O)cc1`, the growth was 109%.

As to `N#CC1C(=O)NC(c2ccccc2[N+](=O)[O-])c2sc3c(F)cccc3c21` (stereo not given), the growth was 70.8%.

Consider `NC1=NC(=O)NC1(c1ccccc1)c1ccccc1`, for which the growth is 98.9%.

With `CC(C)C1=NOC(=O)C1=Cc1cn(-c2ccccc2)nc1-c1ccccc1`, the growth is 74.8%.

In the case of `O=C(CCN1CCCCC1)c1ccc(Cl)cc1`, the growth was 103%.

On to `C[C@@H]1C[C@H]2C(=O)O[C@@H](C)[C@H](NC(=O)[C@H](Cc3cc(F)cc(F)c3)NC(=O)Nc3ccc(C4CC4)cc3F)C(=O)N3CCC[C@H]3C(=O)N3CCCC[C@H]3C(=O)N[C@@H](C)C(=O)N2C1`, for which the growth was 15.8%.

In the case of `CSc1nc(N)c(N=Nc2ccc(S(=O)(=O)Nc3nnc(C)s3)cc2)c(=O)[nH]1`, the growth was 103%.

Regarding `O=C(Nc1ccccc1)Nc1ccc(C(=O)/C=C/c2ccc(N3CCCC3)cc2)cc1`, the growth is 68%.

As to `NC(=O)c1c(NC(=O)COC(=O)Cc2ccccc2F)sc2c1CCC2`, the growth was 86.6%.

As to `CC1=C/C(=C(\c2cc(C)c(O)c(C(=O)O)c2)c2c(Cl)cccc2Cl)C=C(C(=O)O)C1=O`, the growth was 91.3%.

Turning to `CC(C)(C)c1cc(C(=O)Nc2ccc(C(=O)NCCN)cc2)cc(C(C)(C)C)c1`, the growth is 33.6%.

Regarding `C[C@H]1[C@H](C)CC[C@]2(C(=O)O)CC[C@]3(C)C(=CC[C@@H]4[C@@]5(C)C/C(=C/c6cccnc6)[C@H](O)C(C)(C)[C@@H]5CC[C@]43C)[C@H]12`, the growth is 3.05% [100 µM] (active).

For `FC(F)(F)c1ccc2c(c1)Sc1ccccc1N2`, the growth was 95.9%.
